# Assay results as given in the supplement of paper PMC8728848.
# About 410 targets per protein were measured; listed, in parts, are those with the strongest signals and a random draw of the rest.
# B1: LCA (Lens culinaris), P02870 (protein)
# chain: MASLQTQMISFYLIFLSILLTTIFFFKVNSTETTSFSITKFSPDQKNLIFQGDGYTTKGKLTLTKAVKSTVGRALYSTPIHIWDRDTGNVANFVTSFTFVIDAPSSYNVADEFTFFIAPVDTKPQTGGGYLGVFNSKEYDKTSQTVAVEFDTFYNAAWDPSNKERHIGIDVNSIKSVNTKSWNLQNGERANVVIAFNAATNVLTVTLTYPNSLEEENVTSYTLNEVVPLKDVVPEWVRIGFSATTGAEFAAHEVHSWSFHSELGGTSSSKQAADA
# Key:
# Assay in all cases: glycan array binding signal (z-score within array); higher = stronger binding
# Conditions in all cases: glycan notation: IUPAC condensed, linker removed
# [1] = target: GlcNAc(b1-3)Gal(b1-4)GlcNAc(b1-3)Gal(b1-4)GlcNAc
# Summary of the method: (§1)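 Glycan array data came from 3228 arrays in the Consortium for Functional Glycomics database, and only arrays with an available protein sequence were kept. Glycan names were put into IUPAC-condensed notation, and columns mapping to the same glycan were averaged. The binding signal is a within-array Z-score, averaged across arrays of one protein sequence run at different concentrations or buffers and across linkers. A negative Z-score can be read as non-binding.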
# [2] = target: GlcNAc(b1-3)Gal(b1-4)GlcNAc(b1-3)Gal(b1-4)GlcNAc(b1-3)Gal(b1-4)GlcNAc(b1-3)Gal(b1-4)GlcNAc(b1-2)Man(a1-3)[GlcNAc(b1-3)Gal(b1-4)GlcNAc(b1-3)Gal(b1-4)GlcNAc(b1-3)Gal(b1-4)GlcNAc(b1-3)Gal(b1-4)GlcNAc(b1-2)Man(a1-6)]Man(b1-4)GlcNAc(b1-4)[Fuc(a1-6)]GlcNAc
# Summary of the method: as §1
# GlcNAc(b1-3)GalNAc = target: GlcNAc(b1-3)GalNAc
# Summary of the method: as §1
# [3] = target: GlcNAc(b1-4)GlcNAc(b1-4)GlcNAc
# Summary of the method: as §1
# [4] = target: Kdn(a2-3)Gal(b1-4)[Fuc(a1-3)]GlcNAc
# Summary of the method: as §1
# [5] = target: Man(a1-2)Man(a1-3)[Man(a1-2)Man(a1-6)]Man(a1-6)[Man(a1-2)Man(a1-2)Man(a1-3)]Man
# Summary of the method: as §1
# [6] = target: Man(a1-2)Man(a1-3)[Man(a1-6)]Man(a1-6)[Man(a1-2)Man(a1-3)]Man(b1-4)GlcNAc(b1-4)GlcNAc
# Summary of the method: as §1
# [7] = target: Man(a1-3)[Man(a1-6)]Man(b1-4)GlcNAc(b1-4)[Fuc(a1-6)]GlcNAc
# Summary of the method: as §1
# [8] = target: Neu5Ac(a2-3)Gal(b1-4)GlcNAc(b1-2)Man(a1-3)[GlcNAc(b1-4)][Neu5Ac(a2-3)Gal(b1-4)GlcNAc(b1-2)Man(a1-6)]Man(b1-4)GlcNAc(b1-4)GlcNAc
# Summary of the method: as §1
# [9] = target: Neu5Ac(a2-3)Gal(b1-4)GlcNAc(b1-3)Gal(b1-4)GlcNAc(b1-3)Gal(b1-4)GlcNAc
# Summary of the method: as §1
# [10] = target: Neu5Ac(a2-3)Gal(b1-4)[Fuc(a1-3)]GlcNAc(b1-6)[Gal(b1-3)]GalNAc
# Summary of the method: as §1
# [11] = target: Neu5Ac(a2-3)[GalNAc(b1-4)]Gal(b1-4)Glc
# Summary of the method: as §1
# [12] = target: Neu5Ac(a2-3)[GalNAc(b1-4)]Gal(b1-4)GlcNAc(b1-3)GalNAc
# Summary of the method: as §1
# [13] = target: Neu5Ac(a2-6)Gal(b1-3)GlcNAc(b1-3)[Gal(b1-4)GlcNAc(b1-6)]Gal(b1-4)Glc
# Summary of the method: as §1
# [14] = target: Neu5Ac(a2-6)Gal(b1-4)GlcNAc
# Summary of the method: as §1
# [15] = target: Neu5Ac(a2-6)Gal(b1-4)GlcNAc(b1-2)Man(a1-3)[Gal(b1-4)GlcNAc(b1-2)Man(a1-6)]Man(b1-4)GlcNAc(b1-4)GlcNAc
# Summary of the method: as §1
# [16] = target: Neu5Ac(a2-6)Gal(b1-4)GlcNAc(b1-2)Man(a1-3)[Man(a1-6)]Man(b1-4)GlcNAc(b1-4)GlcNAc
# Summary of the method: as §1
# [17] = target: Neu5Ac(a2-6)Gal(b1-4)GlcNAc(b1-2)Man(a1-3)[Neu5Ac(a2-6)Gal(b1-4)GlcNAc(b1-2)Man(a1-6)]Man(b1-4)GlcNAc(b1-4)[Fuc(a1-6)]GlcNAc
# Summary of the method: as §1
# [18] = target: Neu5Ac(a2-6)Gal(b1-4)GlcNAc(b1-3)Gal(b1-4)GlcNAc(b1-3)GalNAc
# Summary of the method: as §1
# [19] = target: Neu5Ac(a2-8)Neu5Ac(a2-3)Gal(b1-4)GlcNAc
# Summary of the method: as §1
# [20] = target: Neu5Gc(a2-3)Gal(b1-3)[Fuc(a1-4)]GlcNAc
# Summary of the method: as §1
# [21] = target: Neu5Gc(a2-3)Gal(b1-4)GlcNAc
# Summary of the method: as §1
binder,measurement,setting,value
B1,glycan array binding signal (z-score),[1],-0.199
same,glycan array binding signal (z-score),[2],3.94
same,glycan array binding signal (z-score),GlcNAc(b1-3)GalNAc,-0.209
same,glycan array binding signal (z-score),[3],-0.184
same,glycan array binding signal (z-score),[4],-0.228
same,glycan array binding signal (z-score),[5],1.19
same,glycan array binding signal (z-score),[6],2.09
same,glycan array binding signal (z-score),[7],6.07
same,glycan array binding signal (z-score),[8],-0.262
same,glycan array binding signal (z-score),[9],-0.228
same,glycan array binding signal (z-score),[10],-0.145
same,glycan array binding signal (z-score),[11],-0.235
same,glycan array binding signal (z-score),[12],0.102
same,glycan array binding signal (z-score),[13],-0.232
same,glycan array binding signal (z-score),[14],-0.202
same,glycan array binding signal (z-score),[15],-0.188
same,glycan array binding signal (z-score),[16],-0.239
same,glycan array binding signal (z-score),[17],4.04
same,glycan array binding signal (z-score),[18],-0.224
same,glycan array binding signal (z-score),[19],-0.237
same,glycan array binding signal (z-score),[20],-0.207
same,glycan array binding signal (z-score),[21],-0.219
